# The panel holds about 83,000 compounds, 20% with a hit somewhere; the sample as a whole holds those more often.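 Assay: single dose, 48 h. Readout: percent growth (0 = no net growth; negative = cell death). Active: <10.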 A number with no mark means an inactive call. Activity calls are given as the source filed them.
# Columns and labels:
# Assay in all cases: NCI-60 one-dose screen, 48 h (100 = growth as untreated, 0 = no growth, -100 = all killed)
# Conditions in all cases: 10 µM unless noted
# SR leukemia = tested on: SR leukemia
# RPMI-8226 leukemia = tested on: RPMI-8226 leukemia
# OVCAR-8 ovarian = tested on: OVCAR-8 ovarian
# OVCAR-5 ovarian = tested on: OVCAR-5 ovarian
# OVCAR-4 ovarian = tested on: OVCAR-4 ovarian
# SK-OV-3 ovarian = tested on: SK-OV-3 ovarian
# IGROV1 ovarian = tested on: IGROV1 ovarian
# OVCAR-3 ovarian = tested on: OVCAR-3 ovarian
# HS 578T breast = tested on: HS 578T breast
# NCI/ADR-RES ovarian = tested on: NCI/ADR-RES ovarian
SMILES,growth (SR leukemia),growth (RPMI-8226 leukemia),growth (OVCAR-8 ovarian),growth (OVCAR-5 ovarian),growth (OVCAR-4 ovarian),growth (SK-OV-3 ovarian),growth (IGROV1 ovarian),growth (OVCAR-3 ovarian),growth (HS 578T breast),growth (NCI/ADR-RES ovarian)
COc1ccc(OC)c(Cn2cc3c(c2)-c2oncc2CC3)c1,22.7%,42.5%,55.5%,58.1%,69.1%,11.6%,31.2%,-4.75% (active),19.2%,1.37% (active)
Cc1nc2c(nnn2-c2ccccc2)c2nc(-c3ccc(Cl)cc3)oc(=O)c12,103%,108%,110%,104%,114%,119%,111%,118%,107%,113%
COc1ccc(CN2C(=O)/C(=C\C(=O)c3ccc(OCCN4CCCCC4)cc3)c3ccccc32)cc1,-22.2% (active),-11.6% (active),80.8%,76.3%,45.4%,107%,68.7%,44.3%,81.3%,83.3%
CC(O)CN(CC(C)O)N(CC(C)O)CC(C)O (stereo not given),94.2%,98.9%,97.9%,101%,98.2%,109%,113%,109%,108%,106%
C[C@@H](c1ccc2c(c1)[nH]c1ccc(Cl)cc12)c1nc2ccccc2[nH]1,74.3%,81.3%,93%,112%,94%,105%,80.6%,86.7%,105%,91%
O=C(Nc1ccc(-n2cc(-c3ccncc3)c(-c3ccc(Cl)c(O)c3)n2)cc1)Nc1cc(C(F)(F)F)cc(C(F)(F)F)c1,-0.887% (active),-25.7% (active),18.2%,38.2%,26.5%,15%,23.4%,17.3%,-31.2% (active),11.3%
CCOC(=O)C1=NN(c2ccccc2)C2=NC(=O)/C(=C\c3cn(-c4ccccc4)nc3-c3cc4ccccc4o3)C(=O)N12,98%,83%,100%,106%,103%,97.6%,89.1%,103%,97.9%,106%
CC1=C(C)C[C@]2(C(=O)O[C@H]3CCCC[C@@H]32)[S@](=O)C1,92.3%,111%,105%,114%,106%,110%,113%,107%,107%,104%
CSc1nc(N)n2nccc2n1,111%,106%,98.5%,114%,103%,105%,105%,106%,105%,105%
CCOC(=O)c1sc(NS(=O)(=O)c2ccccc2)nc1C,102%,120%,114%,107%,111%,106%,6.87% (active),133%,111%,114%
COC1NC(Cl)=C(C#N)C(C#N)(C#N)C1(C)C (stereo not given),98.7%,127%,107%,31.6%,111%,113%,-21.4% (active),123%,104%,120%
CC(=O)Nc1nc(C)c(C(=O)N/N=C/N2CCOCC2)s1,169%,116%,115%,106%,119%,110%,70.3%,104%,97.6%,120%
COc1ccc2c(c1)/C(=C1/S/C(=N/c3nnc(C)s3)NC1=O)C(=O)N2Cc1ccc(Br)cc1,55%,26.6%,38%,74.5%,40.1%,52.1%,40.9%,28.7%,47.8%,32.2%
CCOC(=O)/C(C#N)=C(/CC)OCC,85.6%,103%,98.8%,106%,106%,105%,105%,104%,115%,112%
C=CCSc1nnc(COc2ccc3c(C)c(Cc4ccccc4)c(=O)oc3c2C)o1,77.7%,99.9%,97.6%,104%,96.1%,108%,112%,108%,94.5%,98%
CC1CCCCC[N+]12CCCC2 (stereo not given),91.7%,100%,101%,106%,113%,98.1%,102%,116%,112%,111%
CC(=O)Nc1nc(C)c(C(=O)NNC(=O)Nc2ccccc2)s1,95.9%,91.7%,113%,108%,109%,105%,141%,100%,102%,98.6%
CNCCCNCCCCNCCCN1C(=O)c2ccc3c4c(ccc(c24)C1=O)C(=O)N(CCCNCc1ccccc1OC)C3=O,12%,15%,41.9%,55.9%,-10.8% (active),54.4%,12.7%,6.09% (active),12.5%,43.4%
CC1=NN(c2cccc(Cl)c2)C(=O)/C1=C\c1cn(-c2nc(N3CCOCC3)nc(N3CCOCC3)n2)c2ccccc12,100%,98.3%,107%,103%,105%,109%,106%,106%,104%,103%
CC1(C)C(O)NC(Cl)=C(C#N)C1(C#N)C#N (stereo not given),119%,110%,103%,83%,107%,108%,-10.9% (active),229%,114%,103%
Cc1nc2c(nnn2-c2ccccc2)c2nc(-c3ccccc3)oc(=O)c12,105%,113%,111%,105%,115%,115%,111%,117%,107%,112%
COc1ccc(C2C3(C#N)C(N)=NC(=C(C#N)C#N)C23C#N)cc1OC (stereo not given),83.6%,117%,106%,93.3%,110%,109%,113%,109%,96.5%,114%
C=CCNC(=S)NNc1ccc([N+](=O)[O-])cn1,98.3%,101%,111%,95.6%,-92.2% (active),104%,102%,98.7%,105%,95.9%
CC(=O)Nc1nc(C)c(C(=O)N/N=C/N2CCCCC2)s1,104%,124%,103%,103%,121%,103%,9.23% (active),128%,107%,104%
COc1ccc2sc(-n3nc4nc5n(c(=O)c4c3N)-c3ccccc3Sc3ccccc3-5)nc2c1,65.2%,45.5%,81.7%,126%,66.4%,91.8%,67.9%,76.6%,90.6%,74%
CC(C)(C)c1ccc([I+]c2ccc(C(C)(C)C)cc2)cc1,5.64% (active),-19.9% (active),7.15% (active),49.6%,18.3%,30.3%,20.9%,2.92% (active),29.1%,90.2%
COc1ccc(/C=C(/C(=O)N2CCN(c3ccc(C)cc3)CC2)c2cc(OC)c(OC)c(OC)c2)cc1N,11.3%,12.8%,21.6%,27.1%,43.9%,26.2%,24.7%,-27.8% (active),32.6%,13.7%
CCC(C)[C@H](NC(=O)Nc1cc(C(F)(F)F)cc(C(F)(F)F)c1)C(=O)N[C@@H](Cc1cn(C)cn1)C(=O)OC (stereo not given in full),-37.8% [100 µM] (active),-65.7% [100 µM] (active),-78.3% [100 µM] (active),-93.7% [100 µM] (active),-96.7% [100 µM] (active),-100% [100 µM] (active),-81.5% [100 µM] (active),-97.6% [100 µM] (active),-18.6% [100 µM] (active),-49.2% [100 µM] (active)

# From PubChem BioAssay (NCI)
